Results filed as inconclusive are left out. Active and inactive are the calls of the source. The call rests on the fitted dose curve.
Target: Retinoic acid receptor RXR-alpha (Homo sapiens) (UniProt P19793)
Test: qHTS assay for small molecule agonists of retinoid X receptor alpha signaling (AID 588544)
Settings: HEK293T RXRa-UAS-bla, beta-lactamase reporter, 18 h; series mostly up to 76.7 µM
Text: NIH Chemical Genomics Center [NCGC] U.S. Environmental Protection Agency [EPA] National Institutes of Environmental Health Sciences [NIEHS] National Toxicology Program [NTP] NCGC Assay Overview The Retinoid X receptor (RXR), a nuclear hormone receptor is expressed in liver, spleen, placenta, epidermis, central nervous system. These receptors are able to form homo and heterodimers with other nuclear receptors and due to this heterodimerizing ability, RXR functions as master regulators producing diverse physiological effects. Three subtypes of RXR exist; alpha, beta and gamma. Retinoid X receptor alpha (RXR-alpha) has potential roles in metabolic signaling pathways, skin alopecia, dermal cysts, cardiac development, insulin sensitization etc. Therefore screening environmental chemicals on RXR-alpha signaling can be used for the studies focused on such therapeutic applications.
NCGC Assay Protocol Summary Using a beta-lactamase reporter-gene under control of Retinoid X receptor--alpha (RXR-alpha) response element, a cell-based assay [GeneBLAzer (RXR-alpha -UAS-bla assay developed by Invitrogen] was used to measure RXR-alpha ligands signaling. GeneBLAzer RXR-alpha -UAS-bla HEK293T cells were used with assay medium containing 2% charcoal-stripped FBS. The assay was performed in clear bottom black Greiner 1536-well plates. 9-cis-retinoic acid was used in the screen as the positive control. Library compounds were measured for their ability to stimulate the reporter gene activity. Compounds were screened in a titration series in 1536-well format. The fluorescence intensity (405 nm excitation, 460/530 nm emission) was measured using an EnVision plate reader. Data was normalized relative to 9-cis-retinoic acid control (500 nM, 100%), and DMSO only wells (basal, 0%). Concentration-response titration points for each compound were fitted to the Hill equation yielding concentrations of half-maximal stimulation (EC50) and maximal response (efficacy) values. qHTS protocol for RXR-alpha beta-lactamase assay in agonist mode [Step] [Parameter] [Value] [Description] 1. Reagent; 6 uL; 2500 cells/well 2. Incubation; 37 C for 4 hrs 3. Compounds; 23 nL; 0.59 nM to 92 uM 4. Controls (9-cis-retinoic acid); 23 nL, - One column with dose response, start 38 uM, 1:3 dilutions in duplicates - Final concentrations of 500 nM and 50 nM in two columns 5. Incubation; 37 C for 18 hrs 6. Detection reagent; 1 uL of CCF4-dye 7. Incubation; RT for 2 hrs 8. Detection; Fluorescence; Envision plate reader

Sequence of Retinoic acid receptor RXR-alpha (Homo sapiens) (P19793 whole entry, looked up): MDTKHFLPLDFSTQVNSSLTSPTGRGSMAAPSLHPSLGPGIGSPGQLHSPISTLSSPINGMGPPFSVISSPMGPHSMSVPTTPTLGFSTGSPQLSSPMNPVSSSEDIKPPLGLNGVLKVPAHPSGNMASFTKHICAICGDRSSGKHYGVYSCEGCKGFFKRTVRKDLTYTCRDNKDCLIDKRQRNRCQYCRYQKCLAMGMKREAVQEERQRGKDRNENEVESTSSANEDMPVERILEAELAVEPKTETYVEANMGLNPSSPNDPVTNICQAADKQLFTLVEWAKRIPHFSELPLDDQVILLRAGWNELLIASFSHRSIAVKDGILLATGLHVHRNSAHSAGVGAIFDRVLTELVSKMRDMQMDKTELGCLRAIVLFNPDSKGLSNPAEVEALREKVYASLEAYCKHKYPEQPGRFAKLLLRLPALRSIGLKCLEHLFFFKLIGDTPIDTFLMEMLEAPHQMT

| SMILES | outcome |
| --- | --- |
| Cc1cn([C@H]2C[C@H](N=[N+]=[N-])[C@@H](CO)O2)c(=O)[nH]c1=O | inactive |
| NCCS(=O)(=O)O | inactive |
| O=C(CCCN1CCC(O)(c2ccc(Cl)cc2)CC1)c1ccc(F)cc1 | inactive |
| CC(C)Cc1ccc(C(C)C(=O)O)cc1 (configuration not stated) | inactive |
| NS(=O)(=O)c1cc2c(cc1Cl)NCNS2(=O)=O | inactive |
| CCOC(=O)C(C)(C)Oc1ccc(Cl)cc1 | inactive |
| CC(C)NCC(O)c1ccc(O)c(O)c1 (configuration not stated) | inactive |
| COc1ccc2[nH]cc(CCNC(C)=O)c2c1 | inactive |
| CC(COc1ccccc1)N(CCCl)Cc1ccccc1 (configuration not stated) | inactive |
| Cn1c(=O)c2c(ncn2C)n(C)c1=O | inactive |
| Cn1c(=O)c2[nH]cnc2n(C)c1=O | inactive |
| CCC1(c2ccccc2)C(=O)NCNC1=O | inactive |
| N[C@@H](Cc1c[nH]c2ccc(O)cc12)C(=O)O | inactive |
| Cc1cn([C@H]2C=C[C@@H](CO)O2)c(=O)[nH]c1=O | inactive |
| Nc1ccn([C@H]2CC[C@@H](CO)O2)c(=O)n1 | inactive |
| O=c1[nH]cc(F)c(=O)[nH]1 | inactive |
| C[C@](N)(Cc1ccc(O)c(O)c1)C(=O)O | inactive |

— PubChem BioAssay (NCATS)
